Experimental data published in PubChem BioAssay AID1508600 (Functional Genomics Laboratory (NCATS/FGL), 2020).
About 3,700 (7%) of roughly 53,000 sequences were called active. Shown is part of a subset that was picked to be rich in actives. A number with no mark means an inactive call.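 The calls were made as follows: active = gene knockdowns whose robust z-score for IL-1 alpha signal is at least 2 or at most -2, so actives lie on both sides; inactive = the rest.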

Experiment: Components of the Cytosolic LPS Sensing Pathway: Gene Identification via Genome-wide siRNA Screen;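 also: robust z of the log signal after scaling to non-targeting control siRNA wells of the plate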
Conditions: RAW264.7 macrophages, IL-1a HTRF, actives lie on both sides, screened at 100 nM (by protocol), cells primed 5 h with Pam3CSK4 first
How it was run: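 RAW264.7; siRNA 100 nM final, RNAiMAX, 48h 37 degrees C; Pam3CSK4 5 h; LipidA + TransIT-TKO 24 h; IL-1a HTRF; CellTiter-Glo viability; robust z vs negative-control median.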
GCAGAUAAGAGUUCAAAUCTT against Oxa1l gave a z-score of -0.499. With GCCAGCCUAAAAAAGAUACTT against Eef1g the z-score was 0.254. CCAACUCGGCUGUUUUUUATT against F11r showed a z-score of 0.149. For GCUCAGUCAUGUGACCGCATT against Fbxl18, the z-score was 2.93 (active). For GGAACACAAAAGCAAAGAUTT against Prpf38b, the z-score was 2.2 (active). Sequence GCAGAUUGUGCAGCUAGCATT against Pax4 has a z-score of 0.452. For GGAGGACUUUCAGUUAUAUTT against Ogfod3, the z-score was 1.32. GGAAAUGUACAUCAUCAAGTT against Cnga2 gave a z-score of -1.24. For GGAAAAGAAACCAGUUUCUTT against C230012O17Rik, the z-score was -2.07 (active). GGCAGUUUUUGGACUGUCCTT against Olfr556 showed a z-score of -0.21. For CCUACAGAGUACCCUGUCUTT against Gas2l2, the z-score was -2.56 (active). With GCAUUUCGAAGUGCCCUUGTT against Gpr146 the z-score was 1.22. GGAAAUUCACACAGAUGAATT against Mtmr12 gave a z-score of -1.27. Sequence GGUUUUGAGUGAGAAAUGGTT against Plekhb2 has a z-score of -0.414. Sequence GGCCUUUACAUGUCCCAGCTT against BC002059 has a z-score of 0.456. For GCUAGGGAUUUACCUCUUCTT against Gpr65, the z-score was 0.743. For GGAUUCUGAGAAAUCAAGATT against Serpinb12, the z-score was -0.376. With CCCAAGCACCAGCCCUAUATT against Frmd8 the z-score was -1.58. In the case of GGGAAAACCGAAUAAAGAUTT against Ren2, the z-score was -1.51. GGAAGCUGCACGGCAACUUTT against Btn2a2 showed a z-score of -0.132. For GGAAUGGACAAAAUGAUUCTT against Cct4, the z-score was 1.53. Sequence GGAUUUUUCAGAUUCUAGATT against Hs6st2 has a z-score of 0.375. For GGCUUGCUUUGCUUCCCUUTT against Med28, the z-score was -1.24. In the case of CCAAGGGUUAAGUCUUCAUTT against Zranb1, the z-score was 0.738. With GGUGACUUCCACUCUAACUTT against Sohlh2 the z-score was -2.57 (active). For GGUAGUAGUAAGCCAUAAATT against Exoc8, the z-score was 0.736. GGCUUUCCUUACCAUAUAUTT against Trim7 gave a z-score of -0.675. In the case of GGUGCAAUCAGCUUUCCACTT against Olfr1336, the z-score was 2.26 (active). CGAAGUGAAGAUUUACAGCTT against Nol10 gave a z-score of -0.106. Work on GCCAUGUGCACUGAAUAUATT against Gfral yielded a z-score of -1.87. For GGAAAGGAAUCCAAAAAUCTT against Lias, the z-score was -0.42. In the case of GCAUCAUAAUGGGAUGCUGTT against Qrfp, the z-score was -0.313. In the case of GGCUCUGGAAAAGAACAACTT against Sds, the z-score was 1.52. Sequence GCACAUGUCUGUGAUUCAATT against St8sia1 has a z-score of -0.166. With GGGACCACCUUGAACACUATT against Slc52a3 the z-score was 1.81. For GGGCAGCAGCAAUUUCUGUTT against Ahcyl1, the z-score was 1.39. CGAUUACUGAACACUAUAUTT against Metap1 showed a z-score of 1.94. For GGAGCAAGAGUCUAAAUGATT against Rubcn, the z-score was -2.23 (active). With GGUCAUACAUGUGAAGACATT against Tsr2 the z-score was 2.01 (active). In the case of GCGAAAGCAGCUGUCGGAATT against Nkx3-1, the z-score was 0.324. With “CCAGACGCGUAACUGCUACTT against Cox6b2” the z-score was 3.26 (active). GGAGUACAUUGUGAAUGUUTT against Tnr showed a z-score of -1.44. In the case of GGUCUAUCUGAAGAACAGUTT against Xpo5, the z-score was 1.02. For GGAAACAUUGUCAUCAUGATT against Olfr1299, the z-score was -0.787. In the case of GGUCUCACAGCAGUACUCATT against Clk4, the z-score was -1.46. In the case of GGAUUUUUGAUGAUGUGUCTT against Arfgap1, the z-score was -0.795. Sequence GCCCACUCACACCUAUUCUTT against Olfr1388 has a z-score of 0.406. With GGGCUGGGUCUUCAUAAUUTT against 6330549D23Rik the z-score was 1.14. Work on CGUAAAUUCACCAAGGAGCTT against Slc19a1 yielded a z-score of -0.805. For “CAAUCCUCAACGAUUACAUTT against Ncor1”, the z-score was 2.05 (active). For GGGCAACGAGCUGUUCAAATT against Unc45a, the z-score was 1.71. In the case of GGAUCUAAGCCUGUUGUGATT against Zfp647, the z-score was -0.82. GCAUUCAUACAUGUAACAGTT against Wdr70 showed a z-score of 0.336. For GCAAACCUCAAUCUUGAAATT against Kif15, the z-score was 0.297. “GGUAGAAAAAACACAAACGTT against Ppp2r3c” gave a z-score of 1.43. GGAAAAAGAGGCCAAAAAGTT against Arid4a gave a z-score of -0.221. GGAGACACUCGUCCUUUAUTT against Cyp20a1 gave a z-score of -1.27. In the case of GGUUGAUGAAAAAACUGUATT against Itsn2, the z-score was 0.755. For GCCUCUAUAUCUUUCACUGTT against Olfr1209, the z-score was -2.16 (active). With GGGCUUCACCCUCAUACAATT against Pirt the z-score was 2.26 (active). CGUGUUCUAUGAUGGUAAUTT against Selenoo gave a z-score of -0.197. Work on AUAAGAUGUUGCUCGGAACTT against Olfr1193 yielded a z-score of 1.26. In the case of “GGUGUUUUCCAACAUCCUCTT against Ccrl2”, the z-score was 3.06 (active). In the case of GGCUCCUAUAUACUGAUCATT against Olfr1402, the z-score was -2.65 (active). GCUAAUGACACCACUUUUGTT against Aldh9a1 gave a z-score of -0.379. For CCAUUCUCCUCAGAUACUCTT against Slc25a17, the z-score was -1.38. In the case of GAGAUGUCCGAAAUGCCAATT against Smco4, the z-score was 1.73. Work on GGUACAGUUACGGUCAAAUTT against Zfp952 yielded a z-score of 0.739. In the case of GCAUGAAGAGGCAAAGGCUTT against Igfbp1, the z-score was -0.555.
